From PubChem BioAssay (Tox21)
Results filed as inconclusive are left out. Active and inactive are the calls of the source. Calls follow the shape of the dose curve; as a rule, active = well fitted inhibition curve with a large enough effect in the signal ratio in the repeat runs (not every such curve was filed as active); inconclusive = weak or mixed curves, or effect the other way; inactive = no such curve, though single readings can be large or run the other way; the % refers to the signal ratio.

Target: Vitamin D3 receptor (Homo sapiens) (UniProt P11473)
Sequence (P11473 whole entry, looked up): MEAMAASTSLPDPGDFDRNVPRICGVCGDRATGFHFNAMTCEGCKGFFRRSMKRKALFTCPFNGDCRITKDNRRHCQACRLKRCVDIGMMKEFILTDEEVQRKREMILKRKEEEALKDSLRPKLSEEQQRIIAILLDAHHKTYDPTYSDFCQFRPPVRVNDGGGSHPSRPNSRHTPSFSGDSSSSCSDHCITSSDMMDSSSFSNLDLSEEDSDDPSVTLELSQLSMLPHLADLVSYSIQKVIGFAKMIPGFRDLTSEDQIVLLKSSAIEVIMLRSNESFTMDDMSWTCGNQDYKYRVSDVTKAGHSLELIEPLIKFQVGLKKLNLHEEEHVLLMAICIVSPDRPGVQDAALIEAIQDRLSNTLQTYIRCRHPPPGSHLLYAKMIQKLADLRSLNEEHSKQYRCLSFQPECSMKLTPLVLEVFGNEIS
Assay: qHTS assay to identify small molecule antagonists of the vitamin D receptor (VDR) signaling pathway (AID 743223)
Conditions: VDR-UAS-bla HEK293T, beta-lactamase FRET ratio, 16 h; series mostly up to 61 µM; activity change, negative = inhibition: at the top concentration
From the text: U.S. Tox21 Program National Center for Advancing Translational Sciences [NCATS] NIH Chemical Genomics Center [NCGC] U.S. Environmental Protection Agency [EPA] National Institutes of Environmental Health Sciences [NIEHS] National Toxicology Program [NTP] U.S. Food and Drug Administration [FDA] Tox21 Assay Overview: The vitamin D receptor (VDR), a member of nuclear hormone receptor superfamily, plays a critical role in calcium homeostasis and bone metabolism. It is also involved in cell differentiation and growth, and thrombogenicity.
Tox21 Assay Protocol Summary: VDR-bla cells were dispensed at 2,000 cells/5 uL of assay medium per well into black wall/clear-bottom 1536-well plates using a Multidrop Combi (Thermo Fisher Scientific, Waltham, MA) dispenser. After the assay plates were incubated at a 37C and 5% CO2 for 4 h, 23 nL of compounds dissolved in DMSO, positive controls or DMSO only was transferred to the assay plate by a Pintool station (Kalypsys, San Diego, CA), followed by addition of 1 uL of 1alpha, 25-Dihydroxy Vitamin D3 (3 nM, final concentration in the wells) using a Bioraptr Flying Reagent Dispenser (FRD) workstation (Beckman Coulter, Indianapolis, IN). The plates were incubated at 37C and 5% CO2 for 16 h, and then 1 uL of LiveBLAzerTM B/G FRET substrate was added using a Bioraptr FRD. The plates were incubated at room temperature for 2 h and fluorescence intensity was measured by an Envision plate reader (PerkinElmer, Shelton, CT).
% is scaled to controls: 0 for no effect and ±100 for the full control effect.

Structure (SMILES)	activity change, negative = inhibition
CCN(CC)CCNC(=O)c1cc(Cl)c(N)cc1OC	-5.81% (inactive)
CCN(CC)c1ccc(C(=C2C=CC(=[N+](CC)CC)C=C2)c2ccc(S(=O)(=O)O)cc2S(=O)(=O)[O-])cc1	8.97% (inactive)
CC(=O)N[C@@H](Cc1ccc(O)cc1)C(=O)O	-4.86% (inactive)
O=C(c1ccccc1)C1CCC1	5.54% (inactive)
O=S(=O)(O)CO	-1.58% (inactive)
Nc1nc2ccc(OC(F)(F)F)cc2s1	-0.892% (inactive)
O=C1OC(=O)c2c(Br)c(Br)c(Br)c(Br)c21	9.78% (inactive)
CC(C)(C)C1(CCc2ccc(Cl)cc2)CO1 (stereo not given)	14.2% (inactive)
CCN(CC)CC(=O)Nc1c(C)cccc1C(=O)OC	3.08% (inactive)
CCc1ccc(C)cc1	3.39% (inactive)
CCCCCCOC(=O)CCCCC	1.98% (inactive)
CC(C)OC(=O)c1ccccc1C(=O)OC(C)C	0.659% (inactive)
CC(=O)OCCC(C)CC(C)(C)C (stereo not given)	-4.06% (inactive)
CCO[Si](C)(CCCOCC1CO1)OCC (stereo not given)	0.627% (inactive)
Cc1cccc(C)c1NC(=O)c1cc(S(N)(=O)=O)c(Cl)cc1O	8.67% (inactive)
CC(C)(C)CCCCCCOC(=O)c1ccccc1C(=O)OCCCCCCC(C)(C)C	5.19% (inactive)
COc1cc(C(C)=O)ccc1OCCCN1CCC(c2noc3cc(F)ccc23)CC1	2.82% (inactive)
ClC1=C(Cl)C1(Cl)Cl	3.33% [at 78.8 µM] (inactive)
CCCCCCCCCCCCCCCCCC(=O)OCC(CC)CCCC (stereo not given)	-10.6% (inactive)
CCC(CO)(CO)[N+](=O)[O-]	-19.7% (inactive)

Structure (SMILES)	activity change, negative = inhibition
O=C(c1ccccc1)c1ccc(O)cc1	-2.97% [at 78.8 µM] (inactive)
CC(CN(CCN(CC(C)OCCO)CC(C)OCCO)CC(C)OCCO)OCCO (stereo not given)	7.51% [at 78.8 µM] (inactive)
CCCc1nc2c(C)cc(-c3nc4ccccc4n3C)cc2n1Cc1ccc(-c2ccccc2C(=O)O)cc1	9.83% (inactive)
CC(C)(C)C(O)/C=C/c1ccc2c(c1)OCO2 (stereo not given)	-4.54% (inactive)
Cc1cccc2sc(N)nc12	0.109% [at 78.8 µM] (inactive)
CC(=O)OCCC1CCCCC1	9.08% (inactive)
CCN(CC)CCOc1ccccc1C(=O)CCc1ccccc1	-1.96% (inactive)
Cc1ccc(NC(=O)N(C)C)cc1NC(=O)N(C)C	-16.3% (inactive)
CCN(Cc1cccc(S(=O)(=O)O)c1)c1ccc(C(=C2C=CC(=[N+](CC)Cc3cccc(S(=O)(=O)O)c3)C=C2)c2ccccc2S(=O)(=O)[O-])cc1	-2.31% (inactive)
CC(C)C(O)C(C)(C)CO (stereo not given)	-0.461% [at 78.8 µM] (inactive)
Oc1ccc2c(c1)Cc1ccccc1-2	-2.85% (inactive)
CCCCOC(=O)CCCCC(=O)OCCCC	-0.169% (inactive)
CCCCCCCCCCCCCCN(C)C	-3.67% [at 28.5 µM] (inactive)
COC(C)(C)OC	12.1% (inactive)
COc1ccc(C(=O)NCc2ccc(OCCN(C)C)cc2)cc1OC	1.64% (inactive)
Cc1cc([N+](=O)[O-])ccc1N	-0.728% (inactive)
C=C(C)C(=O)OCCC(F)(F)C(F)(F)C(F)(F)C(F)(F)C(F)(F)C(F)(F)F	3.59% (inactive)
CN(C)CC/C=C1\c2ccccc2Sc2ccc(Cl)cc21	-19% (inactive)
CCOCCC(=O)OCC	1.3% [at 78.8 µM] (inactive)
O=C(O)CCC(=O)c1ccc(-c2ccccc2)cc1	11.3% (inactive)
